These results are taken from PubChem BioAssay (Tox21).

SMILES strings stand for the structures. Calls of active or inactive are those of the source. Calls come from the whole dose curve; as a rule, active = well fitted activation curve with a large enough effect in the repeat runs; inconclusive = weak or mixed curves; inactive = flat fitted curve, though single readings scatter.
% is set by controls: 0 for no effect and ±100 for the full control effect.

The target of this assay is KiSS-1 receptor (Homo sapiens) (UniProt Q969F8). Nature of the assay: Human kisspeptin (KISS1R) small molecule agonists, calcium flux assay in KISS1R-HEK293 cells (AID 1920064). Particulars: KISS1R-HEK293, calcium flux fluorescence, agonist; series mostly up to 76.8 µM; activation: at the top concentration. The text has this: National Center for Advancing Translational Sciences [NCATS]
KiSS-1 receptor (Homo sapiens), sequence (Q969F8 whole entry, looked up): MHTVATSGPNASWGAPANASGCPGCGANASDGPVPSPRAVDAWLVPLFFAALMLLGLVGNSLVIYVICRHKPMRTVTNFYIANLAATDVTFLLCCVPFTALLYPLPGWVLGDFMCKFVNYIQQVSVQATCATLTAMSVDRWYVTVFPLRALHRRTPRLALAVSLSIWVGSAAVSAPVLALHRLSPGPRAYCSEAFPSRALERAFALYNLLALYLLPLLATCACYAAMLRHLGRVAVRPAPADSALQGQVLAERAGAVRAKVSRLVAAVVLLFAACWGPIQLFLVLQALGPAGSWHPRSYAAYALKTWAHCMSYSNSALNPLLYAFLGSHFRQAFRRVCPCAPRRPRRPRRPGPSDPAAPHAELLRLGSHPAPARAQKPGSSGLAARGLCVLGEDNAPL
Division of Preclinical Innovation [DPI]
U.S. Environmental Protection Agency [EPA]
National Institutes of Environmental Health Sciences [NIEHS]
National Toxicology Program [NTP]
U.S. Food and Drug Administration [FDA]
Kisspeptin and its receptor KISS1R play key roles in mammalian reproduction due to their involvement in the onset of puberty and control of the hypothalamic-pituitary-gonadal axis such as regulates GnRH release from the hypothalamus. The kisspeptin/KISS1R system also plays a direct role in peripheral organs (including the ovary, testis, uterus, and placenta) and is implicated in reproductive diseases such as miscarriage and polycystic ovary syndrome (PCOS). Abnormal KISS1R activity is associated with abnormal puberty, infertility, endometriosis, and hormone-dependent tumors. The KISS1 receptor (KISS1R, also called GPR54), a G-protein-coupled receptor (GPCR), acts (through phospholipase C) to increase intracellular inositol trisphosphate and then release intracellular calcium stores. Cell-based KISS1R-HEK293 assay is using HEK293 cells that have been genetically engineered to express the human KISS1R, which activity can be measured by calcium signaling. A compound/drug can activate (agonist) KISS1R that can be monitored by levels of intracellular calcium.
KISS1R-HEK293 cells developed by Codex Corp contain human KISS1R gene, which was stably integrated into HEK 293 cells. The compound activation can be detected by fluorescence intensity via calcium flux assay. This cell line has been used to screen the Tox21 10K compound library to identify agonists of KISS1R.
KISS1R-Hek293 cells were dispensed at 1500 cells/4uL/well in 1536-well black wall/clear bottom plates using a multidrop dispenser. After the assay plates were incubated at a 37 C/5% CO2 incubator for 18 hours, 4 microL of Calcium Dye Solution was added to each well. The plates were incubated at 37 C for 1 hour. And then 23 nL of compounds dissolved in DMSO, positive controls, or DMSO only was transferred to the assay plate by a pin tool station. The fluorescence intensity in the plates was measured using FDSS 7000EX kinetic plate reader with a filter set of Ex/Em=480/540 for 3 min at 1 sec intervals. Each test compound was measured at 15 concentrations and in triplicates.
With `Clc1ccc2c(c1)CCc1cccnc1C2=C1CCNCC1`, the “activation” value was -0.383% [at 35.3 µM] (inactive).
The value for `Cc1ccco1` was -8.04% (inactive); that for `CCCC(C)C` was -2.13% (inactive); that for `O=C(c1ccco1)N1CCNCC1` was -0.621% [at 35.3 µM] (inactive).
The result for `CC(C)OC(=O)c1cc2c(OCC(O)CNC(C)(C)C)cccc2[nH]1` (stereo not given) reads 1.03% [at 35.3 µM] (inactive); that for `Cn1c(=O)[nH]c2ncn(C)c2c1=O`, -2.87% (inactive).
`CC(C)=CCC/C(C)=C/CC/C(C)=C/CO`: the “activation” value was 2.94% (inactive).
The result for `CN1CCN(c2c(F)cc3c(=O)c(C(=O)O)cn4c3c2OCN4C)CC1` reads -1.38% [at 15.8 µM] (inactive); that for `C=CC(=O)OCC[N+](C)(C)C`, 12.1% (inactive).
As to `CN(C)[C@@H]1C(=O)C(C(=O)NCN2CCCC2)=C(O)[C@@]2(O)C(=O)C3=C(O)c4c(O)cccc4[C@@](C)(O)C3C[C@@H]12` (stereo not given in full), the “activation” value is 2.11% [at 35.3 µM] (inactive).
`CN=C(N)NC(=O)Nc1c(C)cccc1C`: the “activation” value was -1.26% [at 35.3 µM] (inactive).
Take `CC(C)NCC(O)c1ccc2ccccc2c1` (stereo not given): the “activation” value was 11.3% [at 35.3 µM] (inactive).
The result for `CCCC(c1cc(C(C)(C)C)c(O)cc1C)c1cc(C(C)(C)C)c(O)cc1C` reads -0.0955% (inactive).
On to `OCC(CBr)(CBr)CBr`, for which the “activation” value was -0.257% (inactive).
On to `CC(C)Oc1ccccc1O`, for which the “activation” value is -2.01% (inactive).
The value for `CCCCCCCCCCC(=O)O` was 0.931% (inactive); that for `O=CN1CCOCC1` was 0.464% (inactive); that for `CC1(C)CC(N)CC(C)(C)N1` was -3.56% (inactive).
The value for `O=C(O)c1cc(Cl)cc(Cl)c1O` was -0.111% (inactive); that for `O=S(O)O` was -3.75% [at 15.8 µM] (inactive).
The result for `O=C(/C=C/c1ccccc1)OC/C=C/c1ccccc1` reads 8.41% (inactive); that for `COc1cc(-c2nc(NC(=O)c3cc4cc(C)cc(C)c4n3CC(=O)O)sc2CCC2CCCCC2)c(OC)cc1Cl`, -1.26% (inactive).
On to `COC(C)(C)CCCC(C)CC=O` (stereo not given), for which the “activation” value was 0.828% (inactive).
The value for `CC(C)OC(=O)C(C(=O)OC(C)C)=C1SC=CS1` was 2.65% [at 35.3 µM] (inactive); that for `CC(N)C12CC3CC(CC(C3)C1)C2` (stereo not given) was -0.144% [at 35.3 µM] (inactive); that for `CCCCCCCCCCCC[N+](C)(C)CCCCCCCCCCCC` was 0.124% (inactive).
The result for `[Cl][Sc]([Cl])[Cl]` reads -1.71% (inactive); that for `O=S1OCCO1`, 1.16% (inactive).
The result for `O=C(CCc1ccc(O)cc1)c1c(O)cc(O)cc1O` reads 2.44% (inactive); that for `CCC(C)CCCC(C)(C)O` (stereo not given), 1.59% (inactive).
With `Cc1cccc([N+](=O)[O-])c1C(=O)O`, the “activation” value was 1.64% (inactive).
`CO[Si](C)(OC)c1ccccc1`: the “activation” value was 0.308% (inactive).
The result for `C=CC(=O)OCCCCCCCCCC` reads -0.664% (inactive); that for `CO[C@@H]1[C@@H](OC(N)=O)[C@@H](O)[C@H](Oc2ccc3c(O)c(NC(=O)c4ccc(O)c(CC=C(C)C)c4)c(=O)oc3c2C)OC1(C)C`, -0.788% [at 35.3 µM] (inactive).
Take `C/C=C\C/C=C/CCCCCCCCOC(C)=O`: the “activation” value is 0.334% (inactive).
On to `CC(C)(Oc1ccc(Cl)cc1)C(=O)OCCCOC(=O)C(C)(C)Oc1ccc(Cl)cc1`, for which the “activation” value was 1% [at 35.3 µM] (inactive).
The value for `COc1cc(C(=O)NS(=O)(=O)c2ccccc2C)ccc1Cc1cn(C)c2ccc(NC(=O)OC3CCCC3)cc12` was -1.92% [at 35.3 µM] (inactive).
On to `CCC1=C(C)CN(C(=O)NCCc2ccc(S(=O)(=O)NC(=O)NC3CCC(C)CC3)cc2)C1=O` (stereo not given), for which the “activation” value is -1.66% [at 35.3 µM] (inactive).
The result for `CCc1cccc(C)c1` reads -7.03% (inactive).
The result for `CC(C)C[C@@H](N)C(=O)O` reads -0.242% [at 15.8 µM] (inactive).
